One test has as its system MKL-2. The experiment in a line: qHTS assay to identify novel small-molecules to repurpose for Merkel cell carcinoma treatment (AID 1296009). Note: nearly all actives have a fitted effect of over 60% in size. The note with it: MCC and control cell lines, CellTiter-Glo viability, 72 h; series mostly up to 46 µM. In short, it runs like this:
(§1)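 Luminescence from CellTiter-Glo, read 10 min after addition at room temperature, reported viability following a 72 hr, 37 degree celsius treatment with NPC or MIPE compounds in titration; values normalized to plate controls.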

The test system of the next test is UISO. The test is described as above. The conditions noted are these: MCC and control cell lines, CellTiter-Glo viability, 72 h; series mostly up to 46 µM. The method in brief:
as §1

For a further test, the system named is C33A. Nature of the test: Primary qHTS to identify gynecologic anti-cancer compounds using libraries of approved drugs and bioactive compounds (AID 1345084). Note: nearly all actives have a fitted effect of over 55% in size. The note with it: Gynecologic cancer cell panel viability, ATPlite luminescence, 48 h; series mostly up to 57.5 µM. The method in brief: (§2)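 Five-concentration response, 48 h; readout is ATP-driven luciferase luminescence.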

A further test relates to CAOV3. The test is described as above. The note with it: Gynecologic cancer cell panel viability, ATPlite luminescence, 48 h; series mostly up to 57.5 µM. In short, it runs like this: as §2
Background: ATP-based viability assays read luminescence as a measure of living cells.

For the next test, the system named is CASKI. The description is as above. The conditions noted are these: Gynecologic cancer cell panel viability, ATPlite luminescence, 48 h; series mostly up to 57.5 µM. In short, it runs like this: as §2
For another test, the system named is Es-2. The description is as above. The note with it: Gynecologic cancer cell panel viability, ATPlite luminescence, 48 h; series mostly up to 57.5 µM. The method in brief: as §2
A further test deals with HeLa. The description is as above. The conditions noted are these: Gynecologic cancer cell panel viability, ATPlite luminescence, 48 h; series mostly up to 57.5 µM. In short, it runs like this:
as §2

A further test has as its system Hek293T. Described as above. The conditions noted are these: Gynecologic cancer cell panel viability, ATPlite luminescence, 48 h, control line for the selectivity index; series mostly up to 57.5 µM. In short, it runs like this: as §2
The next test concerns WaGa. The experiment in a line: qHTS assay to identify novel small-molecules to repurpose for Merkel cell carcinoma treatment (AID 1296009). Note: nearly all actives have a fitted effect of over 60% in size. The note with it: MCC and control cell lines, CellTiter-Glo viability, 72 h; series mostly up to 46 µM. The method in brief:
as §1

The next test deals with NIH3T3. Described as above. The conditions noted are these: MCC and control cell lines, CellTiter-Glo viability, 72 h; at 44.8 µM (top of the series) unless noted. The method in brief:
as §1

This note sets out measurements from PubChem BioAssay (NCATS).

Inconclusive results are not listed. Activity calls are given as the source filed them. Calls come from the whole dose curve; as a rule, active = well fitted curve in the direction sought with a large enough effect; inconclusive = small, poorly fitted or top-dose-only effect, or another doubt; inactive = no such curve, though single readings can be large; an effect the other way counts as inactive or inconclusive.
Potency is the fitted concentration of half-maximal effect.

For the compound `Cc1cc(N)c2cc(NC(=O)Nc3ccc4nc(C)cc(N)c4c3)ccc2n1`, the Potency result with MKL-2, with UISO, in the test with C33A, in the test with CAOV3, in the test with CASKI and in the test with Es-2 was “inactive” each time. Also, the Potency entry in the test with HeLa and in the test on Hek293T was “inactive” each time.

For `CCCCCCC[N+](CC)(CC)CCCCc1ccc(Cl)cc1`, the Potency is 0.237 µM (active) in the test with MKL-2, 4.73 µM (active) in the test with UISO, 0.668 µM (active) in the test on WaGa and 10 µM (active) in the test with CASKI.

As to `CCCCOc1ccc(C(=O)CCN2CCCCC2)cc1`, the figures for the Potency in the test with MKL-2 and in the test with WaGa were 2.66 µM (active) and 23.7 µM (active), respectively. For the same compound, the Potency entry in the test with C33A, in the test on CASKI and with HeLa was “inactive” throughout.

Turning to `Nc1ccc(C(=O)Nc2ccccc2N)cc1`, the Potency in the test with MKL-2 was 5.96 µM (active); in the test on WaGa, 2.66 µM (active). Besides, the Potency result with C33A, in the test on CASKI and with Hek293T was “inactive” throughout.

For the compound `CCCCCCCCCCCCCCCC[N+](C)(C)CCN(Cc1ccc(OC)cc1)c1ncccn1`, the Potency in the test on MKL-2 is 2.37 µM (active); in the test on UISO it was 10.6 µM (active); in the test on WaGa it was 16.8 µM (active); in the test on CAOV3, 17.8 µM (active).

As for `CN1CCC(=C2c3ccccc3Sc3ccccc32)CC1`, in the test on MKL-2, the Potency was 13.3 µM (active). Also, the Potency result in the test on C33A, in the test on CASKI, in the test on Es-2, in the test on HeLa and with Hek293T was “inactive” each time.

Consider `Oc1c(I)cc(I)c2cccnc12`, for which, in the test with MKL-2, the Potency was 11.9 µM (active). Further, the Potency result in the test with C33A, in the test on CAOV3, in the test on CASKI, with HeLa and in the test with Hek293T was “inactive” in each case.

Take `COc1cc(-c2ccc(=O)[nH]n2)ccc1OC(F)F`: the Potency result with MKL-2, in the test with WaGa, in the test on C33A, in the test with CAOV3, in the test with CASKI and in the test on Es-2 was “inactive” each time. Further, the Potency entry in the test on Hek293T was “inactive”.

Consider `Cc1c(C)n(CCN(C)C)c2ccc(C(=O)OCCN(C)C)cc12`, for which the Potency result in the test with MKL-2, in the test on UISO, with C33A, with CAOV3, in the test on CASKI and in the test with Es-2 was “inactive” in each case. For the same compound, the Potency entry in the test on HeLa and in the test with Hek293T was “inactive” each time.

As to `C[C@@H]1CN(CCCn2c3ccccc3c3ccccc32)C[C@H](C)N1`, the Potency in the test on C33A is 22.4 µM (active).

On to `CCOc1ccc(Cc2nccc3cc(OCC)c(OCC)cc23)cc1OCC`, for which the Potency in the test with MKL-2 was 16.8 µM (active). Besides, the Potency result in the test with CAOV3 and with HeLa was “inactive” each time.

As for `COC(=O)C1=C(C)NC(C)=C(C(=O)O[C@@H]2CCCN(Cc3ccccc3)C2)[C@@H]1c1cccc([N+](=O)[O-])c1`, the Potency in the test on WaGa was 26.6 µM (active). Also, the Potency result in the test on C33A, in the test on CAOV3, in the test with CASKI, in the test with Es-2, in the test on HeLa and with Hek293T was “inactive” throughout.

For the compound `O=S1(=O)c2cccc3cccc(c23)N1CCCN1CCN(c2ccc(F)cc2)CC1`, the Potency result in the test with UISO, with C33A, in the test with CAOV3, with CASKI, with Es-2 and in the test on HeLa was “inactive” in each case. Also, in the test on Hek293T, the Potency result is “inactive”.

As to `COc1ccc(/C=C/C(=O)c2ccc(OC)cc2OC)cc1`, the Potency in the test on MKL-2 is 5.31 µM (active). Besides, the Potency result with Es-2, in the test on HeLa and in the test with Hek293T was “inactive” in each case.

As to `Cc1c(C)n(Cc2ccccc2)c2ccc(C(=O)OCCN(C)C)cc12`, the Potency entry in the test on UISO, with WaGa, in the test on C33A, in the test on CASKI, with Es-2 and in the test on HeLa was “inactive” in each case. Also, the Potency result with Hek293T was “inactive”.

As to `COc1cc(N)c(Cl)cc1C(=O)NC1CCN(CCCOc2ccc(F)cc2)CC1OC` (stereo not given), the Potency result in the test with WaGa, in the test on C33A, in the test on CAOV3, in the test with CASKI, in the test on Es-2 and with HeLa was “inactive” each time. For the same compound, the Potency result in the test on Hek293T was “inactive”.

With `O=C1OCCN1/N=C/c1ccc([N+](=O)[O-])o1`, in the test on NIH3T3, the compound was called inactive. In addition, the Potency entry with C33A, in the test on CAOV3, with CASKI, with Es-2, in the test on HeLa and in the test with Hek293T was “inactive” throughout.

Consider `CN1CCN(CCCN2c3ccccc3Sc3ccc(S(=O)(=O)N(C)C)cc32)CC1`, for which the Potency entry in the test on UISO, in the test on C33A, in the test on CAOV3, in the test with CASKI, with Es-2 and with HeLa was “inactive” in each case. In addition, in the test with Hek293T, the Potency entry was “inactive”.

On to `Clc1ccc2c(c1)CCc1cccnc1C2=C1CCNCC1`, for which the Potency in the test with MKL-2 was 26.6 µM (active). Moreover, the Potency entry in the test on C33A, in the test with Es-2, with HeLa and in the test on Hek293T was “inactive” each time.

As to `C[C@H]1C[C@H]2[C@@H]3CCC4=CC(=O)C=C[C@]4(C)[C@@]3(Cl)[C@@H](O)C[C@]2(C)[C@@]1(O)C(=O)CO`, the Potency entry in the test on UISO, in the test with WaGa, with C33A, in the test with CASKI, in the test on Es-2 and in the test on HeLa was “inactive” in each case. The Potency entry in the test with Hek293T is “inactive”.

In the case of `COc1cccc(CCc2ccccc2OCC(CN(C)C)OC(=O)CCC(=O)O)c1` (stereo not given), the Potency entry in the test with UISO, in the test on C33A, in the test on CAOV3, in the test on CASKI, with Es-2 and in the test on HeLa was “inactive” throughout. Also, the Potency entry in the test on Hek293T is “inactive”.

On to `c1ccc(OCc2ccc(CCCN3CCOCC3)cc2)cc1`, for which the Potency entry in the test with C33A, in the test with CAOV3, with CASKI, with Es-2 and in the test with HeLa was “inactive” throughout.

Turning to `CC(=O)c1ccc2c(c1)N(CCCN1CCC(CCO)CC1)c1ccccc1S2`, the Potency with MKL-2 was 21.1 µM (active). Moreover, the Potency result in the test on C33A, in the test with Es-2, with HeLa and in the test on Hek293T was “inactive” throughout.

Turning to `COc1cccc2c1C(=O)c1c(O)c3c(c(O)c1C2=O)C[C@@](O)(C(=O)CO)C[C@@H]3O[C@H]1C[C@H](N)[C@H](O)[C@H](C)O1`, the Potency in the test with UISO is 0.75 µM (active); with C33A it was 2.82 µM (active); with CAOV3, 2.51 µM (active); in the test with CASKI, 2 µM (active); in the test with Es-2, 10 µM (active); with HeLa, 22.4 µM (active). Also, the Potency in the test with Hek293T was 7.94 µM (active).

As to `COCc1c(C(C)C)nc(C(C)C)c(/C=C/[C@@H](O)C[C@@H](O)CC(=O)O)c1-c1ccc(F)cc1`, the Potency in the test on UISO is 0.473 µM (active); with WaGa it was 1.06 µM (active); with CAOV3 it was 7.08 µM (active); in the test with HeLa, 1.78 µM (active). For the same compound, in the test on CASKI, the Potency entry is “inactive”.

In the case of `CCCCCCCCCCCCCCNCCO`, the Potency entry in the test on WaGa, in the test with CASKI, in the test on Es-2, with HeLa and with Hek293T was “inactive” throughout.

`COc1cc2c(cc1OC)C(=O)C(CC1CCN(Cc3ccccc3)CC1)C2` (stereo not given): the Potency entry with UISO, with C33A, with CASKI, with Es-2, with HeLa and in the test on Hek293T was “inactive” each time.
